The list is not random: actives were taken first. Their share in the collection is about 4.7%.
RecA splice inh: Mtb RecA intein splicing inhibitors, primary screen, biochemical, fluorescence, HTS; cell-free RecA intein splicing; inhibition, % (concentration not given with the values); hit rate 0.75% among 290,000; in the data active = inhibition above about 30%;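 note: 0% = vehicle wells and 100% = reference inhibitor control wells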
VHR inh abs: VHR1 phosphatase inhibitors, primary screen, biochemical, absorbance, uHTS | recombinant VHR phosphatase, pNPP absorbance | AID 1654, 2009 | inhibition, % at 13.3 µM | hit rate 0.52% among 290,000 | Dual specificity protein phosphatase 3 (Homo sapiens), P51452; in the data active = inhibition above about 50%
Target sequence (P51452 whole entry, looked up): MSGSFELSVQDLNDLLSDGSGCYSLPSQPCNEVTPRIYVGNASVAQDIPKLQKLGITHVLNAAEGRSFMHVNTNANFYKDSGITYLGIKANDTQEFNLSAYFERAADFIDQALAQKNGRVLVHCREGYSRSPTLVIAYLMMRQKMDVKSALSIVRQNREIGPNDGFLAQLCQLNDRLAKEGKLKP
CCHF vOTU inh: CCHFV vOTU protease inhibitors, primary screen, biochemical, Pep-AMC substrate, fluorescence. Crimean-Congo hemorrhagic fever virus L polyprotein viral ovarian tumor (vOTU) protease …. inhibition, % at 11.5 µM. hit rate 0.55% among 370,000; note: 0% = vehicle wells with enzyme and 100% = no enzyme wells
GDH-TPI inh: GDH-TPI coupling enzyme inhibitors, primary screen, artefact control for M. tuberculosis FBA inhibitor project, biochemical, absorbance, full deck. GDH-TPI coupled enzyme counterscreen, NADH absorbance. inhibition, % at 4.8 µM. hit rate 1.2% among 360,000. AID 588335, 2011;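 note: 0% = DMSO wells and 100% = wells lacking the enzyme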
FBA Mtb inh: Mtb FBA enzyme inhibitors, primary screen, biochemical, fluorescence, strain H37Rv; inhibition, % at 1 µM; hit rate 2.3% among 360,000; Fructose-bisphosphate aldolase (Mycobacterium tuberculosis (strain ATCC 25618 / H37Rv)), …; purified M. tuberculosis FBA, fluorescence read-out; in the data active = inhibition above about 27%;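 note: 0% = vehicle and 100% = reference inhibitor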
Target sequence (P9WQA3 whole entry, looked up): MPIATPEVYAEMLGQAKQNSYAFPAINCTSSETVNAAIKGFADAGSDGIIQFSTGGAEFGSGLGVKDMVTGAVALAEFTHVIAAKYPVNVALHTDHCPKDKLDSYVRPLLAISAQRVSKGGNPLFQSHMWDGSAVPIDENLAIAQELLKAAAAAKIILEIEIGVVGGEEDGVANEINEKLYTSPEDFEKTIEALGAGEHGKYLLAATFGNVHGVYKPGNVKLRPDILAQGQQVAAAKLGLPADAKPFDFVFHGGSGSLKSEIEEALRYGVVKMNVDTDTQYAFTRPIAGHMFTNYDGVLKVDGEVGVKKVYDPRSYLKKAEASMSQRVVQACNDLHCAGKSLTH
3CLpro inhibitor: SARS-CoV 3CLpro protease inhibitors, primary screen, biochemical, quenched FRET | Replicase polyprotein 1ab (Severe acute respiratory syndrome coronavirus), P0C6X7 | recombinant SARS-CoV 3CLpro, quenched FRET peptide cleavage | inhibition, % at 6 µM | hit rate 0.14% among 290,000 | AID 1706, 2009; in the data active = inhibition above about 12%
GFP chromo cs: counter-screen: blocks GFP chromophore formation, dose response, counter-screen, biochemical, fluorescence, homogeneous | shares compounds with RecA splice inh | cell-free GFP chromophore formation | EC50, µM | hit rate 83% among 2,100; call rule not given here
Active calls of the source: *; / = no result given. Cut-off read from the data, not from the text of the source, unless noted: active = inhibition above about 30%; inactive = the rest.

SMILES | RecA splice inh | VHR inh abs | CCHF vOTU inh | GDH-TPI inh | FBA Mtb inh | 3CLpro inhibitor | GFP chromo cs
O=S1(=O)N[C@@H](Cc2ccccc2)COc2cccc(N3CCCCC3)c21 | / | / | 9 | / | / | / | /
N#CCCCc1cn(-c2cccc(-c3noc4c3C(=O)N(CC(=O)N3CCOCC3)CC4)c2)nn1 | / | / | -2 | / | / | / | /
Cc1onc(-c2ccccc2)c1-c1nc2ccccc2c(=O)o1 | 32* | -2 | 19 | 6 | 0 | -1 | 2.3*
Cc1cc(-c2[nH]nc3c2C(c2ccc(Cl)cc2)C(C#N)=C(N)O3)c(C)s1 (stereo unspecified) | 77* | -14 | 5 | 9 | 0 | -4 | 23*
CN1OC[C@@H]2CN[C@H](c3ccc(N4CCCCC4)cc3)C[C@@H]21 | / | / | 0 | / | / | / | /
O=C(Nc1ccccc1)Nc1ccc(O)c2ccccc12 | 60* | / | / | / | / | / | 3*
COc1ccc(C(=O)OCCCN(C)C2CN(Cc3cn(Cc4ccccc4C(F)(F)F)nn3)S(=O)(=O)C2)cc1OC (stereo unspecified) | / | / | 3 | / | / | / | /
CCOc1cc(C(c2c(C)[nH][nH]c2=O)c2c(C)[nH][nH]c2=O)cc([N+](=O)[O-])c1O | 97* | 6 | 22 | 13 | -4 | 4 | 0.45*
COc1ccc(C(=O)Nc2ccc(O)c3ccccc23)cc1OC | 98* | / | 6 | 5 | 0 | / | 15*
COC(=O)c1c(N)n(-c2ccc(N3CCOCC3)cc2)c2nc3ccccc3nc12 | / | 7 | / | / | / | / | /
CC(=O)N1CC2(c3ccccc3)CN(C(C)=O)CC(c3ccccc3)(C1)C2=O | 62* | 12 | -6 | 3 | 4 | 0 | >38
Cc1[nH]nc2c1C(c1cnn(C)c1)C(C#N)=C(N)O2 (stereo unspecified) | 76* | 5 | -2 | 12 | 9 | -3 | 23*
Cn1c(-c2ccccc2)c(C(=O)CCl)c2ccccc21 | 42* | 10 | -1 | 12 | 0 | 4 | 14*
Nn1c(SCC(=O)NC2CCCCC2)nnc1-c1n[nH]c2c1CCC2 | / | / | 10 | / | / | / | /
CC(=O)Nc1ccc(-c2ccnc3c2CC(C(=O)NCc2ccco2)O3)cc1 (stereo unspecified) | / | / | -12 | -3 | 6 | / | /
CN1CCN(C(c2ccc(Br)cc2)c2cc(Cl)c3cccnc3c2O)CC1 (stereo unspecified) | 74* | 16 | 23 | -5 | 4 | 3 | 9.8*
CCn1c(-c2sc(-c3ccccc3)nc2C)n[nH]c1=S | -9 | 13 | 2 | 5 | 6 | -4 | /
CCOc1cc(C(c2c(C)[nH][nH]c2=O)c2c(C)[nH][nH]c2=O)cc(Cl)c1O | 95* | 0 | -2 | 4 | -4 | 1 | >38
COc1ccc2o/c(=N\O)c(C(=O)Nc3ccc(C)cc3)cc2c1 | -1 | 12 | -8 | 0 | 3 | 3 | /
Cc1ccc(C2C(C#N)=C(N)Oc3n[nH]c(C)c32)cc1 (stereo unspecified) | 77* | 17 | -6 | -6 | 0 | 2 | 19*
C[C@@H]1CN([C@H](C)CO)C(=O)c2c(c3ccccc3n2C)-c2ccccc2CO[C@H]1CN(C)C(=O)NC1CCCCC1 | / | / | 3 | 2 | 1 | / | /
CC(=O)N/C(=N/c1nc(C)cc(C)n1)Nc1ccc(NC(C)=O)cc1 | -1 | 9 | 4 | -1 | -3 | -4 | /
CCOC(=O)c1c(NC(=S)N2CCCCC2)sc2c1CCN(C(=O)OCC)C2 | 33* | 18 | -11 | 8 | 2 | 1 | 25*
Cc1cccc(NC(=O)C2CCN(c3nnc(-n4cccc4)s3)CC2)c1C | / | / | 7 | / | / | / | /
CC(=O)c1ccc(N2CCN(C(=O)c3c(-c4ccccc4Cl)noc3C)CC2)cc1 | 0 | 6 | -6 | 17 | 3 | -3 | /
SMILES | RecA splice inh | VHR inh abs | CCHF vOTU inh | GDH-TPI inh | FBA Mtb inh | 3CLpro inhibitor | GFP chromo cs
Cc1[nH]nc2c1C(c1cccs1)C(C#N)=C(N)O2 (stereo unspecified) | 54* | 33 | -1 | 5 | 2 | -2 | 34*
C=CCSC(=C(C#N)C#N)c1cc2c([nH]1)CCCC2 | 70* | 27 | 7 | 2 | -11 | -4 | 17*
O=C(Oc1ccccc1C(=O)Nc1ccccc1)c1ccccc1Br | 54* | -7 | 3 | 7 | 2 | 2 | 36*
CCCCn1nc2cc(C(=O)NCc3cc(C(F)(F)F)cc(C(F)(F)F)c3)ccc2c1OCC | -2 | 9 | 16 | 12 | 18 | 6 | /
CC1=NNC(=O)C1Cc1ccccc1 (stereo unspecified) | 96* | / | 0 | -2 | 1 | / | 0.66*
CC(C)(C)c1ccc(NC(=O)COC(=O)c2ccc([N+](=O)[O-])s2)cc1 | / | 7 | 16 | -2 | 1 | 8 | /
CCCS(=O)(=O)NC(=O)C1(C)CCCN(C(=O)c2ccc3ccccc3n2)C1 (stereo unspecified) | / | / | 4 | 16 | 5 | / | /
Cc1nc2ccc(NC(=O)c3c(Cl)cccc3Cl)cc2c(=O)[nH]1 | / | / | 3 | / | / | / | /
COC(=O)N(C)c1nc2ccccc2s1 | 2 | 2 | 12 | 11 | 0 | 0 | /
CC1(C(=O)NCc2cccc3ccccc23)CCN1C(=O)C1(c2ccccc2)CCCC1 (stereo unspecified) | / | / | 2 | 8 | 0 | / | /
O=[N+]([O-])c1ccc(OC2OCC(O)C(O)C2O)cc1 (stereo unspecified) | / | / | 6 | / | / | / | /
Cc1ccc(NC(=O)C2=C(c3ccccc3)S(=O)(=O)CCS2(=O)=O)cc1 | 94* | 11 | 5 | 1 | 4 | 2 | 1.9*
CC(c1ccccc1)n1c(SCC(=O)Nc2ccccc2)n[nH]c1=O (stereo unspecified) | -2 | 2 | -4 | 1 | -1 | 0 | /
COc1ccc(CNC(=O)C2CCCN2)cc1OC (stereo unspecified) | 5 | -8 | -1 | 3 | 2 | -1 | /
O=S(=O)(c1ccc(Cl)c(Cl)c1)c1snnc1-c1ccccc1 | 80* | -41 | / | -1 | 1 | 7 | 1.3*
COc1ccc(-c2nnc(SCC(=O)Nc3ccc(C)cc3)n2C)cc1 | -2 | 2 | 3 | -6 | 1 | 1 | /
O=C1Nc2ncccc2OC1CCCl (stereo unspecified) | -2 | 16 | 7 | 10 | -1 | 2 | /
CC1(C)CC(=O)C(C2(O)C(=O)NC(=O)NC2=O)=C(O)C1 | 95* | -12 | 8 | 12 | 2 | 5 | 2.5*
NC(=O)c1ncn([C@@H]2O[C@H](C(=O)N[C@H](Cc3ccccc3)C(=O)N3CCN(CC(=O)Nc4ccccn4)CC3)[C@@H](O)[C@H]2O)n1 | / | / | -2 | / | / | / | /
